{
  "source": "ChEMBL document CHEMBL2218924",
  "about": "“A broad activity screen in support of a chemogenomic map for kinase signalling research and drug discovery” (Biochem J, 2013)",
  "data": [
    {"molecular_target": "Mitogen-activated protein kinase 10 (Homo sapiens) (UniProt P53779)", "sequence (P53779 whole entry)": "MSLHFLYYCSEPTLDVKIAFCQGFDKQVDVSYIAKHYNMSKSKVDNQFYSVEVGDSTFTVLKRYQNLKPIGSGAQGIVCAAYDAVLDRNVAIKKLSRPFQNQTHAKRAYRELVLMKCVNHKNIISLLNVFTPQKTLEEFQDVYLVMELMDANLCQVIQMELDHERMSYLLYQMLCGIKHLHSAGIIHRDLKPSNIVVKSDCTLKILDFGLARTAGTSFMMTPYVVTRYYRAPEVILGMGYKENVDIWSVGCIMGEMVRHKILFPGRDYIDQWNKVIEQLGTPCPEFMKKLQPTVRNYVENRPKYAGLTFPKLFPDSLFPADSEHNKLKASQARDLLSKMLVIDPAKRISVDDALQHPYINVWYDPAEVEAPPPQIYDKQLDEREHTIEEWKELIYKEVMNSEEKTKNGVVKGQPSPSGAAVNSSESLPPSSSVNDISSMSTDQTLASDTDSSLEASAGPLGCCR", "details": "at 10 µM", "units": {"residual activity": "%"}, "values": [
      {"smiles": "CCN(CC)CCCCN1c2ccccc2Oc2ccc(Cl)cc21", "residual activity": 137},
      {"smiles": "COc1cccc(-c2cc(=O)c3ccccc3o2)c1N", "residual activity": 95},
      {"smiles": "Cc1cccc(-c2[nH]c(C(C)(C)C)nc2-c2ccc3c(c2)OCO3)n1", "residual activity": 85},
      {"smiles": "c1ccc(-c2n[nH]c3c2oc2ccccc23)cc1", "residual activity": 32},
      {"smiles": "N#C/C(=C(\\N)Sc1ccc(N)cc1)c1ccccc1C(F)(F)F", "residual activity": 83},
      {"smiles": "CC(=O)c1ccc(N2CCOCC2)cc1O", "residual activity": 85},
      {"smiles": "COc1cc2ncnc(Nc3ccc(O)c(Br)c3)c2cc1OC", "residual activity": 13},
      {"smiles": "O=C1Nc2cc(Br)ccc2/C1=C1/Nc2ccccc2/C1=N\\O", "residual activity": 16},
      {"smiles": "COc1cc2ncc(-c3ccccc3)nc2cc1OC", "residual activity": 79},
      {"smiles": "COc1cc2ncnc(Nc3ccc(NC(=O)c4ccccc4)cc3)c2cc1OC", "residual activity": 76},
      {"smiles": "Nc1cccc(-c2cc3c(Oc4cccc(O)c4)ncnc3[nH]2)c1", "residual activity": 57},
      {"smiles": "CCC(=O)Nc1ccc2ncnc(Nc3cccc(Br)c3)c2c1", "residual activity": 37},
      {"smiles": "CCN(CC)C(=O)c1ccc(Nc2nc(OCC3CCCCC3)c3nc[nH]c3n2)cc1", "residual activity": -4},
      {"smiles": "CN(C)CCCn1cc(C2=C(c3c[nH]c4ccccc34)C(=O)NC2=O)c2ccccc21", "residual activity": 101},
      {"smiles": "N#CC(C#N)=C(N)/C(C#N)=C/c1ccc(O)cc1", "residual activity": 88},
      {"smiles": "O=C1Nc2ccccc2/C1=C1/Nc2ccccc2/C1=N\\OCCC(O)CO", "note": "(centres undefined)", "residual activity": 20},
      {"smiles": "CC[n+]1c(/C=C/N(C)c2ccccc2)n(-c2ccccc2)c2ccc(-c3nc4ccccc4s3)cc21", "residual activity": 93},
      {"smiles": "CC(C)n1cnc2/c(=N/c3cccc(Cl)c3)nc(NCCO)[nH]c21", "residual activity": 60},
      {"smiles": "Oc1ccc(-c2nc(-c3ccc(F)cc3)c(-c3ccncc3)[nH]2)cc1", "residual activity": -2},
      {"smiles": "CC(=O)O/N=C1\\C(=C2\\C(=O)Nc3cc(Br)ccc32)Nc2ccccc21", "residual activity": 61},
      {"smiles": "O=C1NC(=O)c2c1c1c3ccccc3[nH]c1c1[nH]c3cc(Br)ccc3c21", "residual activity": 67},
      {"smiles": "CNc1cc2c(Nc3cccc(Br)c3)ncnc2cn1", "residual activity": 60},
      {"smiles": "CO[C@H]1C[C@@H]2CC[C@@H](C)[C@@](O)(O2)C(=O)C(=O)N2CCCC[C@H]2C(=O)O[C@H]([C@H](C)C[C@@H]2CC[C@@H](O)[C@H](OC)C2)CC(=O)[C@H](C)/C=C(\\C)[C@@H](O)[C@@H](OC)C(=O)[C@H](C)C[C@H](C)/C=C/C=C/C=C/1C", "residual activity": 153},
      {"smiles": "Cn1cc(/C=C2\\C(=O)Nc3ccc(S(N)(=O)=O)cc32)c2ccccc21", "residual activity": 40},
      {"smiles": "CO[C@H]1[C@@H](OC)C[C@H](C)[C@@H](OC)C2=CC(=O)C=C(NC(=O)/C(C)=C/C=C/[C@H](OC)[C@@H](OC(N)=O)/C(C)=C/[C@@H]1C)C2=O", "residual activity": 110},
      {"smiles": "N#Cc1cnc2cnc(NCc3cccnc3)cc2c1Nc1ccc(F)c(Cl)c1", "residual activity": 80},
      {"smiles": "O=[N+]([O-])c1ccc(-c2nc(-c3ccc(F)cc3)c(-c3ccncc3)[nH]2)cc1", "residual activity": 21},
      {"smiles": "Oc1ccc(Nc2nc(-c3ccc(Cl)cc3)cs2)cc1", "residual activity": 115},
      {"smiles": "C[C@@H](N)[C@H]1CC[C@H](C(=O)Nc2ccncc2)CC1", "residual activity": 86},
      {"smiles": "Cc1cc(Nc2nc(-c3ccccc3)nc3ccccc23)n[nH]1", "residual activity": 12},
      {"smiles": "N#CCCc1ccc2c(c1)-c1[nH]c3ccc([N+](=O)[O-])cc3c1CC(=O)N2", "residual activity": 43},
      {"smiles": "COc1cc2ncnc(Nc3ccc(Oc4ccccc4)cc3)c2cc1OC", "residual activity": 148}
    ]},
    {"molecular_target": "Vascular endothelial growth factor receptor 2 (Homo sapiens) (UniProt P35968)", "sequence (P35968 whole entry)": "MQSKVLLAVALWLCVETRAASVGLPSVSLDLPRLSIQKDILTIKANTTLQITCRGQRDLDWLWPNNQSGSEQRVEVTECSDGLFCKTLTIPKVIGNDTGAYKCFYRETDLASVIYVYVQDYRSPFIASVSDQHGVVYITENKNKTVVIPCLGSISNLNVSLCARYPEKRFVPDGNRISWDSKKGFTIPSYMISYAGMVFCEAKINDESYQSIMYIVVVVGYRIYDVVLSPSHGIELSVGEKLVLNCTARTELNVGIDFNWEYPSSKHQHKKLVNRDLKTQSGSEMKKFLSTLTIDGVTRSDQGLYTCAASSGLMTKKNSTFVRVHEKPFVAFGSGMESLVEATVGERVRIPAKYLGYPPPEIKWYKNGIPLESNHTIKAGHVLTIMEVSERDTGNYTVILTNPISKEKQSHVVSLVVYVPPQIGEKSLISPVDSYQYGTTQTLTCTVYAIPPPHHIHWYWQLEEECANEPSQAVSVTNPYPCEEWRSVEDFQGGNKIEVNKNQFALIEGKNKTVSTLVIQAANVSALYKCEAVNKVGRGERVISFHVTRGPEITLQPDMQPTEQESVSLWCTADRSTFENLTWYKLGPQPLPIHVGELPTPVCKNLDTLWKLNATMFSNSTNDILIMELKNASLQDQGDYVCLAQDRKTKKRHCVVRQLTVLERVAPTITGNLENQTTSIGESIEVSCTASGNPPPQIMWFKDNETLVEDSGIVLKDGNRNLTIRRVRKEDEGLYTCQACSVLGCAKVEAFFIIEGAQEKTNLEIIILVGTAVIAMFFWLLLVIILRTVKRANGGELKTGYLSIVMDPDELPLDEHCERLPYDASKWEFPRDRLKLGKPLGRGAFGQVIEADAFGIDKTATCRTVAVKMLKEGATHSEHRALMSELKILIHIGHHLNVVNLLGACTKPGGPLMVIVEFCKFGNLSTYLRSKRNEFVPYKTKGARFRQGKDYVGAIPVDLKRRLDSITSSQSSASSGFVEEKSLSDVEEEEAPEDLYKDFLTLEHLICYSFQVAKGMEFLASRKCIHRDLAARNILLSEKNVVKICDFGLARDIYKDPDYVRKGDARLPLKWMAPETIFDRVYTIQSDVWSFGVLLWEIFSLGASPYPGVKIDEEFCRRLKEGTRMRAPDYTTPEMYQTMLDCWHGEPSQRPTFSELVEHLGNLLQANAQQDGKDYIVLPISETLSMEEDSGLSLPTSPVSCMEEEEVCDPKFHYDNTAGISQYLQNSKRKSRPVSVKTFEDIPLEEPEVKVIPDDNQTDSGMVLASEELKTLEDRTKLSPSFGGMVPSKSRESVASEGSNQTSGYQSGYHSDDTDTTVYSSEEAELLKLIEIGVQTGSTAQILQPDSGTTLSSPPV", "details": "at 1 µM", "units": {"residual activity": "%"}, "values": [
      {"smiles": "CCN(CC)CCCCN1c2ccccc2Oc2ccc(Cl)cc21", "residual activity": 112},
      {"smiles": "O=C1NC(=O)c2cc(Nc3ccc(F)cc3)c(Nc3ccc(F)cc3)cc21", "residual activity": 99},
      {"smiles": "COc1cccc(-c2cc(=O)c3ccccc3o2)c1N", "residual activity": 101},
      {"smiles": "Cc1cccc(-c2[nH]c(C(C)(C)C)nc2-c2ccc3c(c2)OCO3)n1", "residual activity": 101},
      {"smiles": "c1ccc(-c2n[nH]c3c2oc2ccccc23)cc1", "residual activity": 5},
      {"smiles": "N#C/C(=C(\\N)Sc1ccc(N)cc1)c1ccccc1C(F)(F)F", "residual activity": 97},
      {"smiles": "CC(=O)c1ccc(N2CCOCC2)cc1O", "residual activity": 106},
      {"smiles": "COc1cc2ncnc(Nc3ccc(O)c(Br)c3)c2cc1OC", "residual activity": 30},
      {"smiles": "O=C1Nc2cc(Br)ccc2/C1=C1/Nc2ccccc2/C1=N\\O", "residual activity": 3},
      {"smiles": "COc1cc2ncnc(Nc3ccc(NC(=O)c4ccccc4)cc3)c2cc1OC", "residual activity": 95},
      {"smiles": "Nc1cccc(-c2cc3c(Oc4cccc(O)c4)ncnc3[nH]2)c1", "residual activity": 5},
      {"smiles": "CCC(=O)Nc1ccc2ncnc(Nc3cccc(Br)c3)c2c1", "residual activity": 95},
      {"smiles": "O=C1Nc2ccc(Br)cc2/C1=C\\c1cc2c([nH]1)CCCC2", "residual activity": 12},
      {"smiles": "CCN(CC)C(=O)c1ccc(Nc2nc(OCC3CCCCC3)c3nc[nH]c3n2)cc1", "residual activity": 33},
      {"smiles": "CN(C)CCCn1cc(C2=C(c3c[nH]c4ccccc34)C(=O)NC2=O)c2ccccc21", "residual activity": 61},
      {"smiles": "O=C1Nc2ccccc2/C1=C1/Nc2ccccc2/C1=N\\OCCC(O)CO", "note": "(centres undefined)", "residual activity": 3},
      {"smiles": "CC[n+]1c(/C=C/N(C)c2ccccc2)n(-c2ccccc2)c2ccc(-c3nc4ccccc4s3)cc21", "residual activity": 109},
      {"smiles": "CC(C)n1cnc2/c(=N/c3cccc(Cl)c3)nc(NCCO)[nH]c21", "residual activity": 85},
      {"smiles": "Oc1ccc(-c2nc(-c3ccc(F)cc3)c(-c3ccncc3)[nH]2)cc1", "residual activity": 98},
      {"smiles": "CC(=O)O/N=C1\\C(=C2\\C(=O)Nc3cc(Br)ccc32)Nc2ccccc21", "residual activity": 67},
      {"smiles": "O=C1NC(=O)c2c1c1c3ccccc3[nH]c1c1[nH]c3cc(Br)ccc3c21", "residual activity": 70},
      {"smiles": "CNc1cc2c(Nc3cccc(Br)c3)ncnc2cn1", "residual activity": 85},
      {"smiles": "CO[C@H]1C[C@@H]2CC[C@@H](C)[C@@](O)(O2)C(=O)C(=O)N2CCCC[C@H]2C(=O)O[C@H]([C@H](C)C[C@@H]2CC[C@@H](O)[C@H](OC)C2)CC(=O)[C@H](C)/C=C(\\C)[C@@H](O)[C@@H](OC)C(=O)[C@H](C)C[C@H](C)/C=C/C=C/C=C/1C", "residual activity": 100},
      {"smiles": "Cn1cc(/C=C2\\C(=O)Nc3ccc(S(N)(=O)=O)cc32)c2ccccc21", "residual activity": 28},
      {"smiles": "CO[C@H]1[C@@H](OC)C[C@H](C)[C@@H](OC)C2=CC(=O)C=C(NC(=O)/C(C)=C/C=C/[C@H](OC)[C@@H](OC(N)=O)/C(C)=C/[C@@H]1C)C2=O", "residual activity": 97},
      {"smiles": "O=[N+]([O-])c1ccc(-c2nc(-c3ccc(F)cc3)c(-c3ccncc3)[nH]2)cc1", "residual activity": 85},
      {"smiles": "Oc1ccc(Nc2nc(-c3ccc(Cl)cc3)cs2)cc1", "residual activity": 104},
      {"smiles": "C[C@@H](N)[C@H]1CC[C@H](C(=O)Nc2ccncc2)CC1", "residual activity": 113},
      {"smiles": "c1ccc2c(-c3ccncc3)c[nH]c2c1", "residual activity": 100},
      {"smiles": "Cc1cc(Nc2nc(-c3ccccc3)nc3ccccc23)n[nH]1", "residual activity": 5},
      {"smiles": "N#CCCc1ccc2c(c1)-c1[nH]c3ccc([N+](=O)[O-])cc3c1CC(=O)N2", "residual activity": 30},
      {"smiles": "COc1cc2ncnc(Nc3ccc(Oc4ccccc4)cc3)c2cc1OC", "residual activity": 49}
    ]}
  ]
}
